Source: PubChem
NPSR antagonist – blocks cAMP signaling of the human neuropeptide S receptor. Q6W5P4. CHO-NPSR cells, cAMP TR-FRET, antagonist mode. Potency, µM (top dose mostly 38.3 µM), inactives show top-dose activity change, negative = inhibition, actives largely listed as inhibitors. actives 1% (n = 220,000). AID 1461; further: potency means the concentration at half of the fitted maximal effect; on the % scale 0 is the no-effect control and ±100 the full control effect; nearly all actives have a fitted effect of over 50% in size
HTT cytoprotect – protects HTT-Q103 PC12 cells, measured by ATP. PC12 HTT-Q103 induced, cytoprotection, ATP luminescence, 40 h. actives 0.14% (n = 230,000). Potency, µM (titrated, usually from 56.4 µM), without a hit: cytoprotection (ATP increase), usual class: activators. AID 1471; further: potency means the concentration at half of the fitted maximal effect; % of control where 0% means no effect; nearly all actives have a fitted effect of over 45% in size
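Huntington model: PC12 line, ecdysone-inducible HTTQ103 exon1–GFP, tebufenozide 100 nM. Test articles in a dose series. Endpoint luminescence from cellular ATP.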
HTT aggregate – reduces HttQ103-GFP aggregates in PC12 cells | Potency, µM (top dose mostly 46.1 µM), without a hit: at the top dose activity change, negative = inhibition, most hits filed as inhibitors | actives 1.1% (n = 220,000) | PC12 HttQ103-GFP aggregates, Acumen cytometry, 40 h; further: potency means the concentration at half of the fitted maximal effect; on the % scale 0 is the no-effect control and ±100 the full control effect; nearly all actives have a fitted effect of over 60% in size
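PC12/HTTQ103-GFP, ecdysone-inducible; teb 100 nM; cpd qHTS titration; GFP aggregates read on laser cytometer, Ex 488/Em 500-530 nm.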
MBNL1 CUG block – inhibitors of human MBNL1 binding to CUG repeat RNA; Potency, µM (series often up to 57.5 µM), without a hit: at the highest dose activity change, negative = inhibition, hits mostly inhibitors; Q9NR56; TR-FRET MBNL1-His/biotin-(CUG)12 binding, 665/545 ratio; actives 0.036% (n = 280,000); active means well fitted inhibition curve with a large enough effect in the signal ratio, with a control signal flat, not every such curve was filed as active; inconclusive means small, poorly fitted or top-dose-only effect, or effect the other way, or a change in a side signal; inactive means no such curve, though single readings can be large or run the other way; the % refers to the signal ratio; further: potency means the concentration at half of the fitted maximal effect; on the % scale 0 is the no-effect control and ±100 the full control effect
Target sequence (Q9NR56 whole entry, looked up): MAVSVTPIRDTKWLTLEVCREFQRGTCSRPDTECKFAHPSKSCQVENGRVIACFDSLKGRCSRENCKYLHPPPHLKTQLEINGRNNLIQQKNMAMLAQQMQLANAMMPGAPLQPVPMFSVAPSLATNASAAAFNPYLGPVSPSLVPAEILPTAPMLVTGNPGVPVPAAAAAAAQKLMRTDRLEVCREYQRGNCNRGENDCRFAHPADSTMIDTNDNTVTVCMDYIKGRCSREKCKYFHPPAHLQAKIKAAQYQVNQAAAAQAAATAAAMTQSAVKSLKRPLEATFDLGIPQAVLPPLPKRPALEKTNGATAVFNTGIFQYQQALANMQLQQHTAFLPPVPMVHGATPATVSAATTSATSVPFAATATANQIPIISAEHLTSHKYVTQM
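Compounds (final 92 nM to 58 uM) are added to His-tagged MBNL1 and biotin-(CUG)12, then terbium anti-His antibody and streptavidin-XL665 (5 nM final). After 60 min at room temperature, the 665/545 nm ratio is read.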
CBFb-RUNX1 inh – blocks binding between human CBF-beta and RUNX1; Q01196+Q13951; AlphaScreen CBFb-His/RUNX1-biotin binding, biochemical; Potency, µM (doses to about 59.8 µM), inactives show top-dose activity, negative = inhibition, usual class: inhibitors; 230,000 tested, under 10 active; AID 1477; further: % of control where 0% means no effect
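Interaction loss through any mechanism counts as activity. Pre-formed complex of His-CBF-beta and biotin-RUNX1 (30 nM apiece) is incubated with compound 15 min, then with 50 ng nickel and 50 ng streptavidin beads for 90 min before AlphaScreen detection.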
Lamin A splicing – changes lamin A minigene splicing in HeLa cells. AID 1487. HeLa LMNA splicing GFP/RFP minigene ratio, 48 h. actives 0.01% (n = 200,000). Potency, µM (top dose mostly 46.1 µM), inactives show at the highest dose ratio change, negative = inhibition, most hits filed as inhibitors; active means well fitted inhibition curve with a large enough effect in the signal ratio, with a control signal flat, not every such curve was filed as active; inconclusive means small, poorly fitted or top-dose-only effect, or effect the other way, or a change in a side signal; the % refers to the signal ratio; further: potency means the concentration at half of the fitted maximal effect; on the % scale 0 is the no-effect control and ±100 the full control effect
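S3 HeLa stable clones carrying a lamin A-EGFP splicing minigene plus DsRed2 were seeded at 600 cells/well in Opti-MEM with 2% FBS, pin-dosed and incubated 48 h at 37°C. Acumen cytometry (488 nm) gave the GFP/RFP total-intensity ratio.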
Numbers without * were called inactive; ? = inconclusive; . = no result shown; [ ] = another dose, or the depositor's remark. Compounds with a hit are over-represented: about 1.1% of the library has one in this group of screens. Unless noted, the call rests on the fitted dose curve; in most records, active means well fitted curve in the direction sought with a large enough effect; inconclusive means small, poorly fitted or top-dose-only effect, or another doubt; inactive means no such curve, though single readings can be large; an effect the other way counts as inactive or inconclusive.

SMILES	NPSR antagonist	HTT cytoprotect	HTT aggregate	MBNL1 CUG block	CBFb-RUNX1 inh	Lamin A splicing
O=c1[nH][nH]cc1C=Nc1cc(Cl)ccc1O	2%	14µM*	-21%	?	-29%	.
COC(=O)c1ccc(C23CC2(C(NP(=O)(c2ccccc2)c2ccccc2)c2ccccc2)C3)cc1 (configuration not stated)	.	-48%	.	.	-17%	.
CCOc1ccc(NC2=C(OC)C(=O)c3ccccc3C2=O)cc1	-30%	-60%[10 µM]	?	?	.	?
CCc1ccccc1N(CC)C(=O)CCc1nc(-c2ccc(C)cc2)no1	?	-47%	10µM*	4%	7%	?
COc1ccc(-c2nn(-c3ccccc3)cc2/C=N/NC(=O)c2ccc(Br)o2)cc1	6.3µM*	-40%	3.5µM*	6%	2%	22%
Cc1cc(NC(=O)c2cc(-c3cccs3)on2)no1	0%[46.1 µM]	-36%	7.1µM*	20%	5%	-11%
CCC(C)C(=O)N1c2ccccc2C(=C2SC(C(=O)OC)=C(C(=O)OC)S2)C(=S)C1(C)C (configuration not stated)	10µM*	16%[10 µM]	5%	7%	?	-4%
Cn1nc(C(F)(F)F)c(C#N)c1N1CCN(c2ccccc2)CC1	-2%[46.1 µM]	-11%	1.4µM*	-6%	0%	?
O=C(O)CC(NS(=O)(=O)c1ccc(Br)s1)c1ccccc1 (configuration not stated)	.	.	.	.	.	-14%[46 µM]
COc1ccccc1N1CCN(C(=O)c2ccc(CSc3ccccc3)cc2)CC1	-31%	.	22µM*	-5%	-1%	?
Cc1cccc(CSc2ncnc3ccccc23)c1	-36%	-9%	-26%	1%	2%	?
COc1cc(OC)cc(C(=O)Oc2c(CN3CCOCC3)cc(Cl)c3cccnc23)c1	?	-76%[10 µM]	4.5µM*	.	-14%	.
N=C(N)c1ccc(/C=C\c2ccc(C(=N)N)cc2)cc1	.	14%[10 µM]	.	.	.	.
Cc1nn(-c2ccccc2)c(C)c1C(=O)OCC(=O)c1c(N)n(CC(C)C)c(=O)n(C)c1=O	-9%[46.1 µM]	-15%[10 µM]	5µM*	-4%	0%	?
CCOC(=O)N1CCc2c(sc(NC(=O)C3COc4ccccc4O3)c2C(N)=O)C1 (configuration not stated)	.	.	.	2%	.	.
CSc1cc(/C=N/O)c(SC)s1	0%[46.1 µM]	21%[10 µM]	13µM*	7%	6%	-11%
O=C(O)c1ccc(-c2nc(-c3ccccc3)c(-c3cccs3)[nH]2)cc1	-37%	-8%[10 µM]	-25%[9.22 µM]	?	-5%	.
COc1cccc(CNC(=O)c2cc3c(C)nc4ccccc4c3o2)c1	-15%[46.1 µM]	-67%	10µM*	-1%	-3%	?
Cc1cc(O)c(C(C)C)cc1NS(=O)(=O)c1ccccc1	-5%[46.1 µM]	5%[0.074 µM]	5µM*	-1%	3%	-18%
Cc1c2oc3c(C)ccc(C(=O)N[C@@H]4C(=O)N[C@H](C(C)C)C(=O)N5CCC[C@H]5C(=O)N(C)CC(=O)N(C)[C@@H](C(C)C)C(=O)O[C@@H]4C)c3nc-2c(C(=O)N[C@@H]2C(=O)N[C@H](C(C)C)C(=O)N3CCC[C@H]3C(=O)N(C)CC(=O)N(C)[C@@H](C(C)C)C(=O)O[C@@H]2C)c(N)c1=O	.	-46%	0.032µM*	.	-5%	.
CCOc1cc2[nH]c(=S)n(CCCOC)c(=O)c2cc1OCC	-4%[46.1 µM]	?	4µM*	-2%	4%	7%
CC(C)c1ccc(-n2c(-c3ccccc3)c[n+]3c2CCc2ccccc2-3)cc1	10µM*	-54%[10 µM]	1.6µM*	-2%	3%	.
Cc1cccc(-c2nc(CSCC(=O)N3CCN(Cc4ccc5c(c4)OCO5)CC3)c(C)o2)c1	-18%[46.1 µM]	-1%[10 µM]	10µM*	-5%	-1%	?
